The results in this text go back to PubChem BioAssay AID720579 (National Center for Advancing Translational Sciences (NCATS), 2013).

Among all 310,000 compounds or so, about 1,900 (0.61%) were called active. Entries that show only a call come without a potency. Another 8% or so got no clear call; they are omitted. Many of the other results were omitted from the sample, so actives are more common in it than they were. Values without a mark were called inactive. Calls come from the whole dose curve; tested in A549 cells.
Potency is the fitted concentration of half-maximal effect.

The assay can be described thus: qHTS for Stage-Specific Inhibitors of Vaccinia Orthopoxvirus: mCherry Reporter Primary qHTS. Note: nearly all actives have a fitted effect of over 35% in size. The note with it: Vaccinia virus mCherry reporter infection, fluorescence; series mostly up to 36.5 µM. A general note: qHTS replaces the single test concentration by a dilution series.
Regarding `O=C(Oc1ccc(Br)cc1)c1cccnc1`, the Potency result was “inactive”.

With `CN(C)c1ccc(/C=N\Nc2ccc([N+](=O)[O-])cc2[N+](=O)[O-])cc1Cl`, the Potency result is “inactive”.

`CCCCn1nnnc1C(c1cccc(OC)c1OC)N1CCN(C/C=C/c2ccccc2)CC1` (stereo not drawn): the Potency entry was “inactive”.

For the molecule `CCOc1ccc(/C=N\NC(=O)c2c(C)nc3cc(C)ccn23)cc1`, the Potency result is “inactive”.

`CN(Cc1cccc2ncccc12)C(=O)c1cnn(-c2nccc(-c3ccccc3F)n2)c1C1CC1`: the Potency was 5.62 µM (active).

As to `COC(=O)[C@]12CCCCC=C1N(Cc1ccc(Cl)cc1Cl)C(=O)[C@H](CC(=O)NCc1cccc3ccccc13)C2`, the Potency result was “inactive”.

For `CCOCCC(=O)Nc1ccc2c(c1)c(=O)n(C)n2-c1ccc2ccccc2c1`, the Potency entry is “inactive”.

On to `Clc1ccc2nc(-c3ccccc3)nc(C(Cl)Cl)c2c1`, for which the Potency entry is “inactive”.

In the case of `CC(C)NC(=O)C1(C)CCCCCN1C(=O)c1ccc(-c2ccccc2)cc1` (stereo not drawn), the Potency entry is “inactive”.

`CCc1cc(C(=O)N(CC)CC(=O)Nc2c(F)cccc2F)sc1C`: the Potency result was “inactive”.

As for `CN(C)c1ccc(/C=C/C(=O)c2ccc(O)cc2)cc1[N+](=O)[O-]`, the Potency is 15.8 µM (active).

Regarding `COC(=O)c1ccc(NCc2cc(O)ccc2O)cc1`, the Potency was 10 µM (active).

Consider `COc1ccc(Cc2nnc(N/N=C/c3ccccc3O)[nH]c2=O)cc1OC`, for which the Potency was 1.26 µM (active).

In the case of `COc1ccc(C(=O)N2CCCCC2c2cc(C(=O)Nc3ccccc3)no2)cc1` (stereo not drawn), the Potency entry was “inactive”.

Turning to `CN1CCN(c2ccc(NC(=O)c3ccccc3)cc2)CC1`, the Potency result is “inactive”.

Consider `CC(=O)/C(=N\Nc1ccc(Cl)cc1Cl)Sc1cccc2cccnc12`, for which the Potency was 3.55 µM (active).

Take `COc1ccc(-c2nnc(SC(C)C#N)o2)cc1` (stereo not drawn): the Potency is 11.2 µM (active).

For the molecule `Cc1ccc(S(=O)(=O)N(CCc2ccccc2)c2ccc3c(c2)C2CC3CCN2C(=O)OCc2ccccc2)cc1` (stereo not drawn), the Potency result is “inactive”.

Consider `Cc1cccc(CNC(=O)c2sc(=O)n(Cc3ccccc3C)c2C)c1`, for which the Potency result is “inactive”.

Regarding `CCCCCCCCN1C(=O)[C@H](CC(=O)NCC23CC4CC(CC(C4)C2)C3)C[C@@]2(C(=O)OC)CCCCC=C12`, the Potency entry was “inactive”.

For the molecule `CCN1C(=O)[C@H]2[C@@H](c3ccc(C(F)(F)F)cc3)N[C@]3(CCCN(Cc4ccc(Br)cc4)C3=O)[C@H]2C1=O`, the Potency result was “inactive”.

In the case of `Cc1ccccc1NC(=O)Cc1nc(COC(=O)CNC(=O)c2ccc(Cl)cc2Cl)cs1`, the Potency entry was “inactive”.

On to `CCCCOCCCNC(=O)C[C@@H]1C[C@@]2(C(=O)OCC)CCCC=C2N(CCC2=CCCCC2)C1=O`, for which the Potency entry is “inactive”.

In the case of `CN(C)CCNC(=O)c1ccc(-c2cn3c(-c4ccc(Oc5ccccc5)cc4)cnc3cn2)cc1`, the Potency result is “inactive”.

In the case of `CC1(C(=O)Nc2cccc3c2CCCC3)CCN1C(=O)CCc1ccc(Cl)cc1Cl` (stereo not drawn), the Potency entry is “inactive”.

As to `CCN(CC)c1ccc(/C=N/Nc2nc(C)cc(C)n2)c(O)c1`, the Potency was 2.51 µM (active).

Consider `O=C1NC(Cc2ccccc2)c2nc3ccc(Br)cc3c(=O)n2-c2cc3ccccc3cc21` (stereo not drawn), for which the Potency entry was “inactive”.

Turning to `Cc1ccc(NC(=O)Cn2sc3ccccc3c2=O)cc1`, the Potency result was “inactive”.

`COc1c(Cl)cc(Cl)cc1C(=O)Nc1cccc2cccnc12`: the Potency entry was “inactive”.

Consider `Cc1nccc(-c2ccc(-n3c(C)ccc3C)cc2)n1`, for which the Potency result is “inactive”.

Consider `CCCc1c(-c2ccccc2F)ncn1Cc1ccccc1OC`, for which the Potency result is “inactive”.

In the case of `CCCC[C@@H]1CN=C(N)N1CCCC`, the Potency result is “inactive”.

With `O=C(CSC1=Nc2ccccc2C2=NC(c3ccccc3)C(=O)N12)NCC1CCCO1` (stereo not drawn), the Potency entry is “inactive”.

In the case of `CN(C)S(=O)(=O)c1cccc(NC(=O)COC(=O)c2cc(=O)[nH]c(=O)[nH]2)c1`, the Potency result is “inactive”.

In the case of `O=C(OCc1ccccc1)N1CCC2CC1c1cc(N3CCN(S(=O)(=O)c4cc(Cl)cc(Cl)c4)CC3)ccc12` (stereo not drawn), the Potency entry is “inactive”.

In the case of `Cc1ccc(C(=O)NC(C)C(c2cccs2)N2CCOCC2)cc1C` (stereo not drawn), the Potency result was “inactive”.

Regarding `Cc1ncc(CO)c(/C=N/NC(=O)c2cccc(S(=O)(=O)N3CCCC3)c2)c1O`, the Potency result is “inactive”.

On to `Cc1nn(-c2ccccc2)c(C)c1NC(=O)CCl`, for which the Potency is 10 µM (active).

Take `CCCc1ccc(C(O)c2ncc(-c3cccc(OC)c3)[nH]2)cc1` (stereo not drawn): the Potency result was “inactive”.

For the molecule `CC(OC(=O)c1ccc(Cl)cc1O)C(=O)NCCC1=CCCCC1` (stereo not drawn), the Potency entry was “inactive”.

As to `CC(C)c1cccc(-c2csc(C(O)c3ccccc3)n2)c1` (stereo not drawn), the Potency result is “inactive”.

`CCOC(=O)c1ccccc1C(=O)N1CCOCCOCCOCC1`: the Potency entry was “inactive”.

Take `NC(=S)NN=C1CCCC(C(F)(F)F)C1` (stereo not drawn): the Potency was 10 µM (active).

As to `O=C1C(Sc2cccc(F)c2)=C[C@@]2(O)CC[C@@H](O)[C@]1(Sc1cccc(F)c1)[C@H]2O`, the Potency entry was “inactive”.

In the case of `CCN1CCN(c2ncnc3c2cnn3-c2ccc(C)c(C)c2)CC1`, the Potency entry was “inactive”.

Turning to `CCCc1nc2c3ccccc3ccn2c1Cc1ccccc1C(F)(F)F`, the Potency result was “inactive”.

Regarding `COc1ccc(CS(=O)/C(Cl)=C(/Cl)C(=O)Nc2ccc(OC)nc2)cc1` (stereo not drawn), the Potency was 3.98 µM (active).

Take `CC1(C)OC(=O)C2=C(C[C@@H](C3CC3)O[C@H]2CCc2cccc(Cl)c2)O1`: the Potency entry is “inactive”.

As to `O=C(/C=C/c1ccc(Cl)c([N+](=O)[O-])c1)c1ccc(O)cc1`, the Potency entry was “inactive”.

Consider `COc1cc(C(=O)N[C@@H](C)C(=O)NCc2ccco2)cc(OC)c1OC`, for which the Potency entry is “inactive”.

In the case of `CC(=O)c1cccc(-c2cnc3c(NC=O)cc(-c4ccc(N(C)C)cc4)cn23)c1`, the Potency result was “inactive”.

With `CC(NC(=O)c1ccccc1)C(=O)Nc1ccccc1` (stereo not drawn), the Potency result was “inactive”.

As for `CCCCCCOc1ccc(OC(=O)c2cccnc2)cc1`, the Potency was 10 µM (active).

Regarding `O=C(Nc1ccccc1)c1ccc2c(c1)OCCCO2`, the Potency result was “inactive”.

With `O=C(CSc1cccc2cccnc12)N/N=C/c1cccnc1`, the Potency was 11.2 µM (active).

Turning to `CCOC(=O)[C@]12CCCC=C1N(CCC1=CCCCC1)C(=O)[C@H](CC(=O)N1CCN(C(=O)c3ccco3)CC1)C2`, the Potency entry is “inactive”.

Regarding `Cc1ccc(S(=O)(=O)N2CC3C(=O)C[C@@H](c4ccccc4Cl)N(S(=O)(=O)c4ccc(C)cc4)C3CC2c2ccccc2)cc1` (stereo partly drawn), the Potency entry was “inactive”.

`CCCC[C@@H]1CN=C(N)N1CCc1cccc(F)c1`: the Potency entry was “inactive”.

Turning to `COc1cccc(-c2cc3nc(NCc4ccccc4OC)n(C)c(=O)c3s2)c1`, the Potency result was “inactive”.

Consider `CN(C(=O)CN1CCN(c2cc(-c3ccc(OCc4ccccc4)cc3)ncn2)CC1)c1ccccc1`, for which the Potency is 7.94 µM (active).

As for `CC1(C(=O)Nc2ccc3c(c2)OCCO3)CCN1C(=O)Cc1cc(F)ccc1F` (stereo not drawn), the Potency entry was “inactive”.

`Cc1ccc(Nc2nc(CSc3nnc(-c4ccncc4)n3-c3ccccc3C)cs2)cc1`: the Potency was 10 µM (active).

For `Cc1cccc(NC(=O)COC(=O)c2ccccc2OCc2cccc(Br)c2)c1`, the Potency entry is “inactive”.

With `Cc1ccc2nc(-c3ccco3)c(Cc3cccc(Cl)c3)n2c1`, the Potency result is “inactive”.

As for `COc1cccc(C(O)c2nc(-c3ccc(C)c(C)c3)cs2)c1` (stereo not drawn), the Potency entry was “inactive”.

For the molecule `COc1ccc(/C=N/Nc2nc3ccccc3c(=O)[nH]2)cc1`, the Potency entry is “inactive”.

For `CC(C)Nc1ncnc2c1ncn2[C@H]1CN(Cc2ccncc2)C[C@@H](CO)O1`, the Potency result was “inactive”.

Consider `CSc1ccc(CN2CCC2(C)C(=O)Nc2ccc(C)c(O)c2)cc1` (stereo not drawn), for which the Potency entry is “inactive”.

Turning to `c1cncc(CNCCc2c[nH]c3ccccc23)c1`, the Potency result was “inactive”.

Turning to `CC1(C)CCSC(/C=C/c2ccccc2)=N1`, the Potency was 11.2 µM (active).

On to `O=C(C1CC(=O)N(C2CCCCC2)C1)N1CCN(c2ccccc2)CC1` (stereo not drawn), for which the Potency result is “inactive”.

As to `COCOc1cccc(CN2CCC(C)(Oc3ccc(SC)cc3)C2)c1` (stereo not drawn), the Potency result was “inactive”.

For the molecule `COc1ccc(CC2c3cc(OC)c(OC)cc3CC[N+]2(C)CCC(=O)OCCCCCOC(=O)CC[N+]2(C)CCc3cc(OC)c(OC)cc3C2Cc2ccc(OC)c(OC)c2)cc1OC` (stereo not drawn), the Potency is 15.8 µM (active).

As to `CC(C)=CCc1c(O)c(CC=C(C)C)c2occ(-c3ccc(O)cc3)c(=O)c2c1O`, the Potency entry is “inactive”.

For the molecule `CCc1ccc(C(=O)NNC(=O)C2CCN(c3ncnc4sc(C)c(C)c34)CC2)cc1`, the Potency entry is “inactive”.

`COc1ccc2[nH]c3c(C)c4cc[n+](C)cc4c(C)c3c2c1`: the Potency was 11.2 µM (active).

Take `CN(Cc1ccccc1)C(=O)c1ccc(COc2ccccc2)cc1`: the Potency result was “inactive”.

As to `Cc1cccc(N2CCN(c3ccc(NC(=O)/C=C\C(=O)O)cc3)CC2)c1`, the Potency entry is “inactive”.

As for `Cc1nn(-c2ccccc2)c(C)c1NC(=O)COC(=O)Cc1ccccc1`, the Potency entry is “inactive”.

For `CCCCC[C@@H]1C=C(C(=O)OCC)[C@H](c2ccccc2)N1S(=O)(=O)c1ccc(C)cc1`, the Potency entry was “inactive”.

Turning to `CC(C)C1CCN(C(=O)C2CCC(=O)N(C3CCCCCC3)C2)CC1` (stereo not drawn), the Potency result was “inactive”.

For `OC(CBr)C[n+]1cccc2cc(Br)ccc21` (stereo not drawn), the Potency entry is “inactive”.

`Cc1ccnc(NC(=O)C2CCN(S(=O)(=O)c3c(C)c(C)cc(C)c3C)CC2)c1`: the Potency is 11.2 µM (active).

On to `COc1ccc(C(C(=O)Nc2c(C)cccc2C)N2CCN(c3ccc(C)cc3)CC2)cc1` (stereo not drawn), for which the Potency entry was “inactive”.

In the case of `CN(C)CCNC(=O)Nc1cccc(Cl)c1Cl`, the Potency entry was “inactive”.

Turning to `CCC(CC)C(C(=O)NC1CCCC1)N1CCN(c2cc(C)nc3ccccc23)CC1` (stereo not drawn), the Potency entry is “inactive”.

Turning to `Fc1ccc(-c2nnc(CSc3nnc(-c4ccc5c(c4)OCO5)o3)o2)cc1`, the Potency is 28.2 µM (active).

In the case of `COc1ccc2sc(-c3ccc(N(C)C)cc3)c(-c3ccc4cc[nH]c4c3)c2c1`, the Potency entry is “inactive”.

Regarding `Cc1ccc(S(=O)(=O)N2C[C@H]3n4c(=O)ccc(=O)n4C[C@H](OC(=O)NC4CCCC4)[C@@]3(O)C2)cc1`, the Potency result is “inactive”.

Regarding `Brc1cccc[n+]1Cc1cccc(C[n+]2ccccc2Br)c1`, the Potency result is “inactive”.

Take `Cc1ccc(SCc2c(C(=O)N/N=C/c3cccnc3)nnn2-c2nonc2N)cc1`: the activity change, negative = inhibition is -10.8% [at 7.34 µM].

For `CC(C)(C)c1cc(C(=O)N/N=C/c2ccc([N+](=O)[O-])s2)n[nH]1`, the Potency is 11.2 µM (active).

Regarding `CCCCSc1nc2ccccc2[nH]1`, the Potency entry was “inactive”.

As to `CC(C)c1cc(N=O)cc(C(C)C)c1O`, the Potency result was “inactive”.

As for `CCc1nc2ccc(C(=O)NCc3ccc(OC)cc3)cn2c1N(CC)Cc1cccc(Br)c1`, the Potency entry is “inactive”.

Take `CC(C)(C)Nc1nc(-c2ccccn2)nc2ccccc12`: the Potency result is “inactive”.

On to `Cc1nn(-c2ccccc2)c(C)c1NC(=O)COc1ccc(Cl)cc1Cl`, for which the Potency entry was “inactive”.

Turning to `COc1ccc(CN2CCOC2=O)cc1OC`, the Potency entry was “inactive”.
